# Assay results from PubChem BioAssay AID504734 (The Scripps Research Institute Molecular Screening Center, 2011).
# Among all 340,000 compounds or so, about 730 (0.21%) were called active. Only a selection was taken, and actives are over-represented in it overall. A number with no mark means an inactive call.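 Rule for the calls: active = inhibition above the mean over all tested compounds plus 3 SD (cut at about 21% in these data); inactive = the rest.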
# Molecular target: Toll-like receptor 9 (Homo sapiens) + Myeloid differentiation primary response protein MyD88 (Homo sapiens) (UniProt Q9NR96+Q99836)
# Sequence (Q99836 whole entry, looked up): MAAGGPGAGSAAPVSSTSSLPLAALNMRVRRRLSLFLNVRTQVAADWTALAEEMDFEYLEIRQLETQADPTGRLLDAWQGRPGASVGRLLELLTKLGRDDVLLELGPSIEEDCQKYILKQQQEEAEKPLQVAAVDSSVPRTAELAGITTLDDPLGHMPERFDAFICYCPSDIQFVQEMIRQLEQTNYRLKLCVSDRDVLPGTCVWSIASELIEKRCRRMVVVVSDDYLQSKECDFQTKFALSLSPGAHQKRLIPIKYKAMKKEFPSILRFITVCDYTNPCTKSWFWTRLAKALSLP
# Sequence (Q9NR96 whole entry, looked up): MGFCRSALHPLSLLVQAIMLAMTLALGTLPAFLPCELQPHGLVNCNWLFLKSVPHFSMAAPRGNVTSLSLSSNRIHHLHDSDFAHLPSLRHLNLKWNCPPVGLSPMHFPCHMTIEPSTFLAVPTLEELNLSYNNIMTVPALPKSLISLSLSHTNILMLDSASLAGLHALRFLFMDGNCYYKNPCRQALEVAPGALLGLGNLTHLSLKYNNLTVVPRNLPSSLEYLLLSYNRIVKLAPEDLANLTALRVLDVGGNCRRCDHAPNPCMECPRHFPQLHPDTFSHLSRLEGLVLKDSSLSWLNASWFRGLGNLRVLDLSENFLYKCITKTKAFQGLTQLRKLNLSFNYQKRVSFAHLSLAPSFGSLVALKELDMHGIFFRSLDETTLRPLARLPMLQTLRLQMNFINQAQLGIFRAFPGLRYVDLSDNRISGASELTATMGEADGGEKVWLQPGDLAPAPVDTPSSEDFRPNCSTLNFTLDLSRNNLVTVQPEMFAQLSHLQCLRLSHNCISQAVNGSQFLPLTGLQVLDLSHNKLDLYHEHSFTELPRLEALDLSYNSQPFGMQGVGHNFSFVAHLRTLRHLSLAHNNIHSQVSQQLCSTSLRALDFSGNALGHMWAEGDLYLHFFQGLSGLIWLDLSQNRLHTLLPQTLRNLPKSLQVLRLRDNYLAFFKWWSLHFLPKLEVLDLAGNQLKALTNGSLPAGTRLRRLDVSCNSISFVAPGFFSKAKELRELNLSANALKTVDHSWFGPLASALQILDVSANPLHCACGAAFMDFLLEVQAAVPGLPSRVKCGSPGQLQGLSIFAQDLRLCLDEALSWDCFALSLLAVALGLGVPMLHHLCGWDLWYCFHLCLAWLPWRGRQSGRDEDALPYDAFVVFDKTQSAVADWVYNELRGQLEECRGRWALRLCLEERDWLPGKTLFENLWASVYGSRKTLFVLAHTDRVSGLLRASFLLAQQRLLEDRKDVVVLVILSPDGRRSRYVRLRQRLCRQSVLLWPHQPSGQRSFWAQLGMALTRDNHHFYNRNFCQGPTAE
# Assay: inhibitors of TLR9-MyD88 association in cells, primary screen, cell-based, CHO, BLA complementation, fluorescence (AID 504734);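 note: 0% = DMSO only wells and 100% = clavulanate BLA inhibitor control wells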
# Conditions: CHO BLA complementation TLR9-MyD88, CCF4 FRET ratio; at 4.98 µM; stronger effect = higher value
row,SMILES,inhibition
1,CCN(Cc1ccncc1)C(=S)Nc1ccccc1C,3.02%
2,Cc1nc2ccccn2c(=O)c1NC(=O)c1ccc(Br)o1,-8.57%
3,NC(=O)CSc1nnc(-c2cccc(S(=O)(=O)N3CCOCC3)c2)o1,10.4%
4,Oc1ccc2ccc3cccc[n+]3c2c1,30.4% (active)
5,COc1ccc([C@H]2C[C@@H](n3cc(COC(=O)c4ccccc4)nn3)[C@H](O)CN2C(=O)c2cccs2)cc1,-6.05%
6,CNC(=S)NNC(=O)c1sccc1OCc1ccccc1,-6.12%
7,O=C(Nc1cccc2ccccc12)NC1CC1,2.15%
8,COc1ccc(S(=O)(=O)N(C)C[C@H]2OCc3cnnn3CCCC(=O)N([C@H](C)CO)C[C@H]2C)cc1,-12.9%
9,COc1ccccc1NC(=O)C(CC(=O)O)Cc1cc(C)cc(C)c1 (centres undefined),1.3%
10,C[C@H]1CN([C@@H](C)CO)S(=O)(=O)c2ccc(Br)cc2O[C@H]1CN(C)C(=O)c1cnccn1,5.72%
11,Cc1cccc2cc3c(N)c(C(=O)N4CCCc5ccccc54)sc3nc12,32.5% (active)
12,C[C@H]1CN([C@@H](C)CO)C(=O)CCCn2cc(nn2)CO[C@@H]1CN(C)S(=O)(=O)c1cccc(C#N)c1,-7.52%
13,CC(=O)c1ccccc1NC(=O)COC(=O)C1COc2ccccc2O1 (centres undefined),2.77%
14,CCOC(=O)c1c(NC(=O)COC(=O)c2ccc(S(=O)(=O)C(F)F)cc2)sc(C(=O)N(C)C)c1C,-11.2%
15,CCN(CC)C(=O)C1=C(C)N(Cc2ccc(OC)cc2)C(=O)C(CC(=O)NCCCCc2ccccc2)C1 (centres undefined),-3.92%
16,CSc1nnc(NC(=O)c2nc(S(=O)(=O)Cc3ccc(C)cc3)ncc2Cl)s1,4.24%
17,O=C1CCC(=O)N1CCC(=O)N(C(=O)NC1CCCCC1)C1CCCCC1,4%
18,CC1CN(Cc2ccccc2)C(=S)NC1=O (centres undefined),-6.13%
19,Cc1cccc(CS(=O)(=O)c2ncc(Cl)c(C(=O)Nc3ccc(F)cc3)n2)c1,35.3% (active)
20,O=C1NC(Cc2ccccc2)c2nc3ccc(Br)cc3c(=O)n2-c2cc3ccccc3cc21 (centres undefined),4.34%
21,COC(=O)Cc1cc(=O)oc2c(C)c(O)ccc12,21.6% (active)
22,Cc1cc(OCC(=O)Nc2nccs2)c2c(C)c(C)c(=O)oc2c1,-3.81%

row,SMILES,inhibition
1,COc1cccc(C(=O)OCc2cc(=O)oc3c(C)c(C)ccc23)c1OC,-5.33%
2,CCOc1cc(/C=N/NC(=O)c2c(C)nc3ccc(Cl)cn23)ccc1O,-2.46%
3,C[C@@H]1CN([C@@H](C)CO)C(=O)CCCn2nncc2CO[C@H]1CN(C)Cc1ccc(C(F)(F)F)cc1,-8.49%
4,CN1CN(C)c2ccc([N+](=O)[O-])c3cccc1c23,-8.31%
5,COc1ccc(-c2nn(-c3ccccc3)cc2/C=N/Nc2ccccn2)cc1OC,27.6% (active)
6,CC1=C(C(=O)OC2CCCCC2)C(c2cccnc2)n2ncnc2N1 (centres undefined),-0.13%
7,COc1ccc(-c2cnc(SCCNC(=O)c3ccc4c(c3)OCO4)[nH]2)cc1,-7.86%
8,Cc1cc(C)cc(OCC(=O)NNC(=O)CCN2C(=O)c3ccccc3C2=O)c1,-3.37%
9,O=C(Nc1ccccc1Cl)/C(Cl)=C(\Cl)S(=O)c1ccccc1 (centres undefined),23.8% (active)
10,C#Cc1cc(N2CCN(C(=O)c3ccoc3)CC2)n2nc(-c3cccc(Cl)c3)cc2n1,5.91%
11,Cc1ccc(-c2ccc(CN3C(C(C)C)C(=O)N(Cc4cn(CCC5OCCCO5)nn4)CCS3(=O)=O)cc2)cc1 (centres undefined),-5.52%
12,COc1ccc(C2CC(c3ccc(C)cc3)Nc3ncnn32)cc1 (centres undefined),1.5%
13,COc1ccc(CN2C(=O)C(CC(=O)NCCN3CCOCC3)CC(C(=O)N(C(C)C)C(C)C)=C2C)cc1 (centres undefined),-13.7%
14,Cc1cc(Cl)ccc1C(=O)C1CCCN(C(=O)c2ccc3c(c2)OCO3)C1 (centres undefined),-4.99%
15,CC1(C)CC(=O)C(CC(=O)N2CCC(Cc3ccccc3)CC2)C(=O)C1,-5.62%
16,Cc1ccn(CC(=O)NC2CCCN(Cc3ccccc3F)C2)n1 (centres undefined),9%
17,COc1ccc(NC(=O)CSc2nnnn2-c2cccc(OC)c2)cc1,13.5%
18,C=CCN1CCN(c2ccncc2S(=O)(=O)N2CCN(C)CC2)CC1,9.55%
19,NC(=S)NN=Cc1ccc(OC(=O)COc2cc(Cl)c(Cl)cc2Cl)cn1,12.2%
20,COc1ccc(-c2nc3cc(C)ccn3c2NC2CCCCC2)cc1SC1CCCCC1,-0.33%
21,Cc1nc2cc(NC(=O)Nc3cccc(F)c3)ccc2n1C,4.9%
22,O=C(CCN1C(=O)c2ccccc2C1=O)NNC(=O)c1ccc(Cl)cc1Cl,29.1% (active)
